{"source": "PubChem BioAssay (EPA / NIEHS)", "key": {"[1]": {"molecular_target": "human Protein Tyrosine Phosphatase Receptor Type B (PTPRB), PTPRB (gene 5787) (UniProt P23467)", "experiment": "NVS_ENZ_hPTPRB: NovaScreen (NVS) Enzymatic Assay for human Protein Tyrosine Phosphatase Receptor Type B (PTPRB) (AID 2283211)", "outline": "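Recombinant human PTPRB with a fluorescent substrate, product separated by electrophoretic mobility shift; read 1 h after dosing. Primary screen in duplicate at 25 uM; actives then retested in concentration series; loss of signal versus DMSO.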"}, "[2]": {"molecular_target": "human Protein Tyrosine Phosphatase Receptor Type F (PTPRF), PTPRF (gene 5792) (UniProt P10586)", "experiment": "NVS_ENZ_hPTPRF: NovaScreen (NVS) Enzymatic Assay for human Protein Tyrosine Phosphatase Receptor Type F (PTPRF) (AID 2283213)", "outline": "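Cell-free fluorescence enzyme assay with recombinant protein and substrate; product separated by electrophoretic mobility shift. Read 1 h after dosing, single 25 uM duplicate screen, then concentration-response up to 50 uM; loss of signal vs DMSO.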"}, "[3]": {"molecular_target": "sheep Cyclooxygenase-1 (Cox1), PTGS1 (gene 443551) (UniProt P05979)", "sequence (P05979 whole entry, looked up)": "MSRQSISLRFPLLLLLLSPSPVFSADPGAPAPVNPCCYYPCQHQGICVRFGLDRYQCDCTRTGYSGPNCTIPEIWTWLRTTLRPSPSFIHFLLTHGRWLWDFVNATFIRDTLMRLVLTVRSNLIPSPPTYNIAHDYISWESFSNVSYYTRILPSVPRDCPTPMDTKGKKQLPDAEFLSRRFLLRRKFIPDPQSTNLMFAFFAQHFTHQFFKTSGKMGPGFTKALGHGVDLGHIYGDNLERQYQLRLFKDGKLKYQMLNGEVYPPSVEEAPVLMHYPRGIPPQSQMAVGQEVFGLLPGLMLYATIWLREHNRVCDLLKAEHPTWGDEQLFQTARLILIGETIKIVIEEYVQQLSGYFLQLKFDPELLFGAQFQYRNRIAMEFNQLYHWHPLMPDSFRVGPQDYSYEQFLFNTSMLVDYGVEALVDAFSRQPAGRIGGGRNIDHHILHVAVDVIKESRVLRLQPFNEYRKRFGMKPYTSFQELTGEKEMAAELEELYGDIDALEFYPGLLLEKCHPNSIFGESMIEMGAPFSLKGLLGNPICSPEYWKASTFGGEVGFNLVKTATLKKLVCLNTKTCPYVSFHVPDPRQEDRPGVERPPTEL", "experiment": "NVS_ENZ_oCOX1: NovaScreen (NVS) Enzymatic Assay for sheep Cyclooxygenase-1 (Cox1) (AID 2283239);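 note: actives reduce cyclooxygenase activity so potencies are for inhibitors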", "outline": "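COX1 from ovine seminal vesicles, activity read colorimetrically about 0.66 h after dosing. Primary screen in duplicate at 25 uM; actives retested in concentration series; loss of signal fitted versus DMSO.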"}, "[4]": {"molecular_target": "human Tropomyosin Receptor Kinase A (TRKA), NTRK1 (gene 4914) (UniProt P04629)", "experiment": "NVS_ENZ_hTrkA: NovaScreen (NVS) Enzymatic Assay for human Tropomyosin Receptor Kinase A (TRKA) (AID 2283224)", "outline": "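Compounds were screened at 25 uM in duplicate, then concentration series to a 50 uM top for those meeting threshold (e.g. 30% inhibition). Enzyme was recombinant human TrkA, incubated 1 h. Product formation was quantified by fluorescence after mobility-shift separation.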"}, "[5]": {"tested_on": "bovine Angiotensin II Receptor Type 2 (AT2), gene 407157", "experiment": "NVS_GPCR_bAT2: NovaScreen (NVS) G Protein-Coupled Receptor Assay for bovine Angiotensin II Receptor Type 2 (AT2) (AID 2283240)", "outline": "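Radioligand displacement on bovine cerebellar membranes, 1 hour incubation, filter-based scintillation counting; loss of signal vs DMSO. Duplicate single-point screen at 25 uM, then concentration-response to 50 uM maximum.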"}, "[6]": {"molecular_target": "sheep Cyclooxygenase-2 (Cox2), PTGS2 (gene 443460) (UniProt P79208)", "sequence (P79208 whole entry, looked up)": "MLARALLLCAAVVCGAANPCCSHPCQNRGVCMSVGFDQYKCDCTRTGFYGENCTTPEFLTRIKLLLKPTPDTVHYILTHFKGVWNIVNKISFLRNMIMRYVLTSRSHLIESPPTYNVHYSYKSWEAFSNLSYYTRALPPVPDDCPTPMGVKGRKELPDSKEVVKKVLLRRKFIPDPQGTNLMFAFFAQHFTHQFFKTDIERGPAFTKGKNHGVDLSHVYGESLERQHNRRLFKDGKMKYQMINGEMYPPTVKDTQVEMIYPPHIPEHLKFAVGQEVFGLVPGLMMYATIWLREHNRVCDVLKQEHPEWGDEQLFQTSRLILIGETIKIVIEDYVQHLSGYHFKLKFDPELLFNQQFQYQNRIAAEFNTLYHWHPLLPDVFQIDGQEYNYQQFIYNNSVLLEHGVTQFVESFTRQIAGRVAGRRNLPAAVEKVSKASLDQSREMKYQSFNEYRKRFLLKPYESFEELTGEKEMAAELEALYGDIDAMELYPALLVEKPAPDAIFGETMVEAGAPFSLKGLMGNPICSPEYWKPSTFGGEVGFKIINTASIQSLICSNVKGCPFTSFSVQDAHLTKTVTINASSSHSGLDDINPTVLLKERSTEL", "experiment": "NVS_ENZ_oCOX2: NovaScreen (NVS) Enzymatic Assay for sheep Cyclooxygenase-2 (Cox2) (AID 2283231)", "outline": "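Enzyme from ovine placenta, cell-free; colorimetric absorbance read 0.66 hour after dosing, loss of signal vs DMSO. Screened in duplicate at 25 uM, then concentration-response up to 50 uM.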"}, "[7]": {"molecular_target": "rabbit Imidazoline 2 Central (I2C), CKB (gene 100009085) (UniProt P00567)", "sequence (P00567 whole entry, looked up)": "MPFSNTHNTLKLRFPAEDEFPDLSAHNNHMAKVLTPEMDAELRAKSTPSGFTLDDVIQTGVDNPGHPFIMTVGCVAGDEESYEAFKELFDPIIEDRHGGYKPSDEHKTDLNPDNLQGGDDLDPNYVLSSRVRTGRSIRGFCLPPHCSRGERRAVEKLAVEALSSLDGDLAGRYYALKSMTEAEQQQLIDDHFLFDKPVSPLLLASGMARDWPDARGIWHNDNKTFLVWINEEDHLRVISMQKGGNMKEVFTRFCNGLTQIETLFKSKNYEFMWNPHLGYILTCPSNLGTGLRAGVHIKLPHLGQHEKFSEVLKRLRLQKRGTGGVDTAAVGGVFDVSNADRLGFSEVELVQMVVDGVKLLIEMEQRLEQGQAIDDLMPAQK", "experiment": "NVS_ENZ_rabI2C: NovaScreen (NVS) Enzymatic Assay for rabbit Imidazoline 2 Central (I2C) (AID 2283228)", "outline": "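Rabbit brain membranes, cell-free; readout by filter-based scintillation counting 1.5 hours after dosing, loss of signal vs DMSO. Initial duplicate test at 25 uM, then concentration-response with 50 uM top concentration.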"}, "[8]": {"molecular_target": "human Vascular Endothelial Growth Factor Receptor 3 (VEGFR3), FLT4 (gene 2324) (UniProt P35916)", "experiment": "NVS_ENZ_hVEGFR3: NovaScreen (NVS) Enzymatic Assay for human Vascular Endothelial Growth Factor Receptor 3 (VEGFR3) (AID 2283229)", "outline": "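Chemicals first run in duplicate at 25 uM, with actives re-tested in concentration series to a top of 50 uM. Recombinant VEGFR3 activity measured after 1 h via fluorescence with mobility-shift product separation; inhibition fitted relative to DMSO.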"}, "[9]": {"molecular_target": "rat Constitutive Nitric Oxide Synthase (CNOS), Nos1 (gene 24598) (UniProt P29476)", "sequence (P29476 whole entry, looked up)": "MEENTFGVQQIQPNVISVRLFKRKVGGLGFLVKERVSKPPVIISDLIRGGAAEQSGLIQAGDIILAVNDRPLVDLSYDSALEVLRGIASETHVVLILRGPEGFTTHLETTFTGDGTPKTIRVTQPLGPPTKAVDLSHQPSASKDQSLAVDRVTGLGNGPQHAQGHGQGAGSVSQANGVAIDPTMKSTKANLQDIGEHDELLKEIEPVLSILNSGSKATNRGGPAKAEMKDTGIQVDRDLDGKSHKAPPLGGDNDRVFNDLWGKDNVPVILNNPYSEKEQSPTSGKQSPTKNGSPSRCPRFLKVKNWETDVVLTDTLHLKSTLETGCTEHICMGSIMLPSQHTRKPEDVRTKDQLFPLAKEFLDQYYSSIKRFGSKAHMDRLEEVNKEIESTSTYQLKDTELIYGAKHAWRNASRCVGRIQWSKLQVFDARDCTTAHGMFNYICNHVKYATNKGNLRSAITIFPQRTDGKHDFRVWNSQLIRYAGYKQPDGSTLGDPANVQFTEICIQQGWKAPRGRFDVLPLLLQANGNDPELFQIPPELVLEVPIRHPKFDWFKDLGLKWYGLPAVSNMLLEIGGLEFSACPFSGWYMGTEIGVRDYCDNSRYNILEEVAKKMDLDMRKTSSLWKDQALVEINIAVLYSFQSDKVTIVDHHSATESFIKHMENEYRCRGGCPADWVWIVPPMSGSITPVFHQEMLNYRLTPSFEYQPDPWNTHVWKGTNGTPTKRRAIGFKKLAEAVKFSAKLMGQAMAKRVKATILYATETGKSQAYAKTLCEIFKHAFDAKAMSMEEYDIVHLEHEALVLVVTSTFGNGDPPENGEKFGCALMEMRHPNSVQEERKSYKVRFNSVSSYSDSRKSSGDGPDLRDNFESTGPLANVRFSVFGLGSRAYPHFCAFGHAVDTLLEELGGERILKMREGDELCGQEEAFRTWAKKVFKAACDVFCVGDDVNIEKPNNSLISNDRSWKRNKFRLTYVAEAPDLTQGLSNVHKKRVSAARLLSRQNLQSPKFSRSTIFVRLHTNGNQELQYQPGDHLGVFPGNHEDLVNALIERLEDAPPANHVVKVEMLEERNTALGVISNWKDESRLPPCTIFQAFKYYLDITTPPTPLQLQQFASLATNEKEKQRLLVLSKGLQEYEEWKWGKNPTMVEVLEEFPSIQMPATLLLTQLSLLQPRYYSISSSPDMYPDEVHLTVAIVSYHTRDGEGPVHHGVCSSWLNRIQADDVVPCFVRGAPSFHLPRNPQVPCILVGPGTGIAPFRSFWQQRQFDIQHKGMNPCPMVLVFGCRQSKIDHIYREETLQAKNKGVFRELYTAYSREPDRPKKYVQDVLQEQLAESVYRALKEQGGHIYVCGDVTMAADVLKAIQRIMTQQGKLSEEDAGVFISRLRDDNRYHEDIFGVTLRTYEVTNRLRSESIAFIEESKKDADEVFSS", "experiment": "NVS_ENZ_rCNOS: NovaScreen (NVS) Enzymatic Assay for rat Constitutive Nitric Oxide Synthase (CNOS) (AID 2283236)", "outline": "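Single 25 uM duplicate screen, then concentration series to 50 uM for chemicals meeting threshold. Rat brain membrane-derived CNOS activity detected radiometrically by filtration and scintillation counting, 1 h after compound addition; DMSO as baseline.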"}, "[10]": {"molecular_target": "human Vascular Endothelial Growth Factor Receptor 2 (VEGFR2), KDR (gene 3791) (UniProt P35968)", "sequence (P35968 whole entry, looked up)": "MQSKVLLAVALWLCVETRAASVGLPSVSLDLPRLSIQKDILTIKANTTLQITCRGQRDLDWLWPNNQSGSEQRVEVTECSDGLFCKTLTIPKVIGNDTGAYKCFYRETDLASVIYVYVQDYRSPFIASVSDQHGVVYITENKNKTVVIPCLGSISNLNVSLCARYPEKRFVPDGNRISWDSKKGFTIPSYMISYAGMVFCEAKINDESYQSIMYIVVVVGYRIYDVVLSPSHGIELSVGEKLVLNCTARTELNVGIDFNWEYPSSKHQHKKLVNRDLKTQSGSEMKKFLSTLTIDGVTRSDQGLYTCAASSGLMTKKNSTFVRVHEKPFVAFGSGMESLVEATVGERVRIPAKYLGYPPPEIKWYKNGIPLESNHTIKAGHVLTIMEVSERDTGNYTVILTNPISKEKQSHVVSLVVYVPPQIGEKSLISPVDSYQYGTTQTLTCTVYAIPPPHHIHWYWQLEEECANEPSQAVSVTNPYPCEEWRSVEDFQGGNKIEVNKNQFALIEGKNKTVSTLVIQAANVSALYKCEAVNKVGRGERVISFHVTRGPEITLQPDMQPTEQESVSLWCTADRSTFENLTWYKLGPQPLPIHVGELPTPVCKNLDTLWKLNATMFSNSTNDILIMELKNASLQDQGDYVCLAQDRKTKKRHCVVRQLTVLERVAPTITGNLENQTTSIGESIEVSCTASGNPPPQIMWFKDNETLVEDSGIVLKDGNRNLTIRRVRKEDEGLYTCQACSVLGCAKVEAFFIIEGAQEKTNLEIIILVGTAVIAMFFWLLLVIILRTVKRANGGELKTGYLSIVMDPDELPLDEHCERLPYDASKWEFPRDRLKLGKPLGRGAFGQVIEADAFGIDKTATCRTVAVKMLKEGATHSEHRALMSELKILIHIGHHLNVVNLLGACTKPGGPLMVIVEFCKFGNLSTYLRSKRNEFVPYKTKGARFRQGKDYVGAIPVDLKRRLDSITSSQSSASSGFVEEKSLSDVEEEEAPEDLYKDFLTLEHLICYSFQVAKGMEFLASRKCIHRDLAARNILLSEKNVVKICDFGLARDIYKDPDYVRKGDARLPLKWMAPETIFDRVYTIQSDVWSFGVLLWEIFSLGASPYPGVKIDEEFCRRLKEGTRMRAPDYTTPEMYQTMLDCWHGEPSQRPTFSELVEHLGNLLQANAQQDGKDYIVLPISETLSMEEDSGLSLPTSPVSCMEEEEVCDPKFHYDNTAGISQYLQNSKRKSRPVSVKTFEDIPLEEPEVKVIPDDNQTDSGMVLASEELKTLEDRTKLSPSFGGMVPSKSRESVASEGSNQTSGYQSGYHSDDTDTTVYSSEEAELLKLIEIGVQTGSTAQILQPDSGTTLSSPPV", "experiment": "NVS_ENZ_hVEGFR2: NovaScreen (NVS) Enzymatic Assay for human Vascular Endothelial Growth Factor Receptor 2 (VEGFR2) (AID 2283230)", "outline": "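Cell-free recombinant VEGFR2 kinase, fluorescent substrate with electrophoretic mobility-shift separation; read 1 h after dosing. Screened at 25 uM in duplicate, hits to concentration-response up to 50 uM; loss-of-signal versus DMSO.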"}, "[11]": {"molecular_target": "rat Catechol-O-Methyl Transferase (COMT), Comt (gene 24267) (UniProt P22734)", "sequence (P22734 whole entry, looked up)": "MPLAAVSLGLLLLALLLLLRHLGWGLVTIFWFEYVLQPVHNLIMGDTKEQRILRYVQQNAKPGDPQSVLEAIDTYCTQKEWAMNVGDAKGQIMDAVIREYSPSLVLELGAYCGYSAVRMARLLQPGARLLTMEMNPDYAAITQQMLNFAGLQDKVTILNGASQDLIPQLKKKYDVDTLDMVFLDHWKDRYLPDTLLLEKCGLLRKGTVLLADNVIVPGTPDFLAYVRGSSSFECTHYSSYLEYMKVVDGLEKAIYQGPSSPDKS", "experiment": "NVS_ENZ_rCOMT: NovaScreen (NVS) Enzymatic Assay for rat Catechol-O-Methyl Transferase (COMT) (AID 2283235)", "outline": "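Rat dorsal striatum extract served as COMT source; product quantified by HPLC/spectrophotometry, read at 0 h after dosing. Primary single-concentration screen at 25 uM, followed by concentration series to a 50 uM maximum.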"}}, "note": "Inconclusive results are not listed. Activity calls are given as the source filed them. Rule for the calls: active = hit-call score of the fitted dose curve at least 0.9, where 1 is the maximum; inconclusive = response in the unintended direction; inactive = score below 0.9.", "data": [{"smiles": "CCCCC(CC)CO", "note": "(centres undefined)", "values": [{"measurement": "outcome", "setting": "[1]", "result": "inactive"}]}, {"smiles": "CN(C)C(=O)NC1(c2ccccc2)CCN(CCC[C@]2(c3ccc(Cl)c(Cl)c3)CCCN(C(=O)c3ccccc3)C2)CC1", "values": [{"measurement": "outcome", "setting": "[2]", "result": "inactive"}]}, {"smiles": "COc1ccc(OC(F)(F)F)cc1CN[C@H]1CCCN[C@H]1c1ccccc1", "values": [{"measurement": "outcome", "setting": "[2]", "result": "inactive"}, {"measurement": "AC50", "setting": "[3]", "result": "11.6 µM (active)"}]}, {"smiles": "CCN(CC)CCOc1ccc(C(=C(Cl)c2ccccc2)c2ccccc2)cc1", "values": [{"measurement": "outcome", "setting": "[4]", "result": "inactive"}, {"measurement": "AC50", "setting": "[3]", "result": "4.39 µM (active)"}]}, {"smiles": "CCCCc1nc2cccnc2n1Cc1ccc(-c2ccccc2-c2nnn[nH]2)cc1", "values": [{"measurement": "outcome", "setting": "[5]", "result": "inactive"}]}, {"smiles": "O=C(O)CC(O)(CC(=O)O)C(=O)O", "values": [{"measurement": "outcome", "setting": "[4]", "result": "inactive"}]}, {"smiles": "O=NO", "values": [{"measurement": "outcome", "setting": "[6]", "result": "inactive"}]}, {"smiles": "O=C(O)c1[nH]n(-c2ccc(S(=O)(=O)O)cc2)c(=O)c1N=Nc1ccc(S(=O)(=O)O)cc1", "values": [{"measurement": "outcome", "setting": "[7]", "result": "inactive"}, {"measurement": "outcome", "setting": "[8]", "result": "inactive"}, {"measurement": "AC50", "setting": "[9]", "result": "9.33 µM (active)"}]}, {"smiles": "CCc1cc(C2=C(C(=O)O)N(c3ccccc3C(F)(F)F)S(=O)(=O)c3ccccc32)cc2c1OCO2", "values": [{"measurement": "AC50", "setting": "[6]", "result": "19.2 µM (active)"}, {"measurement": "AC50", "setting": "[5]", "result": "25 µM (active)"}]}, {"smiles": "Oc1ccc(O)cc1", "values": [{"measurement": "outcome", "setting": "[3]", "result": "inactive"}]}, {"smiles": "CCC(C)N(C)C(=O)c1cc2ccccc2c(-c2ccccc2Cl)n1", "note": "(centres undefined)", "values": [{"measurement": "outcome", "setting": "[9]", "result": "inactive"}]}, {"smiles": "S=c1[nH]c2ccccc2s1", "values": [{"measurement": "AC50", "setting": "[6]", "result": "9.72 µM (active)"}, {"measurement": "AC50", "setting": "[9]", "result": "10.6 µM (active)"}, {"measurement": "AC50", "setting": "[3]", "result": "8.91 µM (active)"}]}, {"smiles": "O=C(NS(=O)(=O)/C=C/c1cccs1)c1ccc(F)cc1Br", "values": [{"measurement": "AC50", "setting": "[5]", "result": "14.5 µM (active)"}]}, {"smiles": "NC(=Nc1ccccc1)Nc1ccccc1", "values": [{"measurement": "outcome", "setting": "[7]", "result": "inactive"}, {"measurement": "outcome", "setting": "[10]", "result": "inactive"}, {"measurement": "outcome", "setting": "[3]", "result": "inactive"}]}, {"smiles": "Oc1ccccc1O", "values": [{"measurement": "outcome", "setting": "[6]", "result": "inactive"}, {"measurement": "outcome", "setting": "[11]", "result": "inactive"}]}, {"smiles": "CC(=O)S[C@H](C(=O)N[C@H]1Cc2ccccc2[C@H]2CCC[C@@H](C(=O)O)N2C1=O)C(C)C", "values": [{"measurement": "outcome", "setting": "[9]", "result": "inactive"}, {"measurement": "outcome", "setting": "[3]", "result": "inactive"}]}, {"smiles": "C#CC(O)C(CC)CCCC", "note": "(centres undefined)", "values": [{"measurement": "outcome", "setting": "[3]", "result": "inactive"}]}, {"smiles": "CCCCCCCCCC[N+](C)(C)[O-]", "values": [{"measurement": "AC50", "setting": "[7]", "result": "8.08 µM (active)"}]}, {"smiles": "Nc1nc(=S)c2[nH]cnc2[nH]1", "values": [{"measurement": "AC50", "setting": "[7]", "result": "20.7 µM (active)"}, {"measurement": "AC50", "setting": "[3]", "result": "2.25 µM (active)"}]}, {"smiles": "NC1CCCCC1", "values": [{"measurement": "AC50", "setting": "[7]", "result": "30.3 µM (active)"}]}, {"smiles": "Cn1cnc2c1c(=O)[nH]c(=O)n2C", "values": [{"measurement": "outcome", "setting": "[7]", "result": "inactive"}, {"measurement": "outcome", "setting": "[3]", "result": "inactive"}]}, {"smiles": "CSc1ccc(Oc2ccc(S(N)(=O)=O)cc2CN(C)C)cc1C", "values": [{"measurement": "outcome", "setting": "[3]", "result": "inactive"}]}, {"smiles": "O=[Si]=O", "values": [{"measurement": "outcome", "setting": "[3]", "result": "inactive"}]}, {"smiles": "C/C=C/c1ccc(OC)cc1", "values": [{"measurement": "outcome", "setting": "[6]", "result": "inactive"}]}, {"smiles": "O=C1c2c(O)cccc2Cc2cccc(O)c21", "values": [{"measurement": "AC50", "setting": "[6]", "result": "6.81 µM (active)"}, {"measurement": "AC50", "setting": "[11]", "result": "12.1 µM (active)"}, {"measurement": "AC50", "setting": "[9]", "result": "5.47 µM (active)"}, {"measurement": "AC50", "setting": "[3]", "result": "3.2 µM (active)"}]}, {"smiles": "COC(=O)[C@H]1[C@H]2C[C@@H]3c4[nH]c5cc(OC)ccc5c4CCN3C[C@H]2C[C@@H](OC(=O)c2cc(OC)c(OC)c(OC)c2)[C@@H]1OC", "values": [{"measurement": "outcome", "setting": "[7]", "result": "inactive"}, {"measurement": "AC50", "setting": "[3]", "result": "19.5 µM (active)"}]}, {"smiles": "CC(=O)OCC(COC(C)=O)OC(C)=O", "values": [{"measurement": "outcome", "setting": "[11]", "result": "inactive"}]}, {"smiles": "CCCCCCCCCCCCCCCCO", "values": [{"measurement": "AC50", "setting": "[8]", "result": "46.6 µM (active)"}]}, {"smiles": "CCCCC(CC)COC(=O)CCCCCCCC(=O)OCC(CC)CCCC", "note": "(centres undefined)", "values": [{"measurement": "outcome", "setting": "[10]", "result": "inactive"}]}, {"smiles": "CCc1nc(N)nc(N)c1-c1ccc(Cl)cc1", "values": [{"measurement": "AC50", "setting": "[7]", "result": "2.83 µM (active)"}, {"measurement": "outcome", "setting": "[6]", "result": "inactive"}]}, {"smiles": "Nc1nc(Cl)nc2c1ncn2[C@H]1C[C@H](O)[C@@H](CO)O1", "values": [{"measurement": "AC50", "setting": "[10]", "result": "4.88 µM (active)"}]}]}
